# Screening data: PubChem, Broad Institute
# A selection: hits, their analogues and other compounds. The true share with any hit is near 1.5%.
# PvdQ acylase – P. aeruginosa PvdQ acylase inhibitors, primary screen, biochemical, fluorescence, plate reader and imaging, single point; 0.063% of 340,000 active; PvdQ acylase [Pseudomonas aeruginosa LESB58]; inhibition, % at 10 µM; AID 488965, 2010; purified PvdQ acylase; in the data active means inhibition above about 30%, passing the limit was not always enough; inconclusive means no clear call, values can overlap the other calls;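 further: 0% = vehicle neutral wells and 100% = reference inhibitor wells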
# RAD54 inh – inhibitors of human RAD54 branch migration, primary screen, biochemical, fluorescence, single point | RAD54 Holliday junction branch migration, FAM/BHQ fluorescence | inhibition, % at 10.4 µM | 0.14% of 360,000 active | DNA repair and recombination protein RAD54-like (Homo sapiens), Q92698;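 active means mean normalized replicate activity at least 40 and at least half of replicates scoring 40 or more; inconclusive means only one of the two criteria met; inactive means mean below 40 and under half of replicates reaching 40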;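 further: 0% = median of neutral control wells and 100% = median of positive control wells; inhibitors cause a drop in the FAM fluorescence signal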
# RAD52 anneal inh – RAD52 DNA annealing inhibitors, primary screen, biochemical, FRET, single point, set 2 | DNA repair protein RAD52 homolog (Homo sapiens), P43351 | recombinant RAD52 DNA annealing, FRET fluorescence | inhibition, % at 18.7 µM | 0.46% of 360,000 active;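 active means every replicate showing at least 50% inhibition; inconclusive means mean inhibition at least 50% but not in every replicate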
# N-glyco inh – increase of ERlucT glycosylation luciferase signal, primary screen, N-linked glycosylation inhibitor project, D54 ERlucT cells, luminescence, set 2 | reporter increase, % at 12.5 µM | 0.23% of 360,000 active | D54 ERlucT glycosylation luciferase reporter, 24 h; percent of 100 nM tunicamycin response;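 active means mean luciferase reporter signal, scaled so untreated is 0 and the glycosylation-blocking control 100, at or above a set limit in every replicate; inconclusive means mean reaches the limit but not every replicate does; inactive means mean below the limit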;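 further: luciferase carries N-glycosylation sites so blocking glycosylation raises the light; 0% = median of neutral control wells and 100% = median of 100 nM tunicamycin wells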
# F508del corr – F508del CFTR correction, initial screen, CFBE line, single point. CFBE cells, YFP halide quenching; stimulated with forskolin plus potentiator P3; % fluorescence drop versus neutral controls. activity (quench increase), % at 7.58 µM. 0.36% of 350,000 active;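 active means mean added fluorescence quench of at least 8% versus neutral control, with both replicates also reaching 8%; inconclusive means only one of the mean or replicate conditions met; inactive means mean below 8% and not both replicates reaching 8%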;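 further: cells transiently co-express mutant CFTR-F508del with the halide-sensitive YFP; corrector assay measuring rescue of mutant channel to the surface after 24 h compound exposure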
# dFosB activator – activators of delta FosB homodimer, primary screen, biochemical, fluorescence polarization, TAMRA-CDK5 oligo, single point. purified delta FosB; percent of positive-control signal above neutral wells. activation, % at 25 µM. 0.99% of 340,000 active;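 active means mean activation above about 17%, with every replicate also reaching it, limit read from the data, passing the limit was not always enough; inconclusive means only one of the two conditions met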
# Rad54 DNA ctr – DNA binding of candidate compounds, dose response, artefact control for RAD54 inhibitor project, biochemical, fluorescence polarization, cherry-pick | AC50, µM (titrated, usually from 35 µM), without a hit: top-dose activity change, negative = DNA binding | 8% of 460 active | Acridine orange-DNA displacement, 20 min | shares compounds with RAD54 inh;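 active means signal drop giving an AC50 within twice the top valid tested concentration of each sample, actives reach about 35 µM in these data; inactive means activity opposite to expected, plus the rest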;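 further: polarization loss reports compound binding to salmon sperm DNA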
# Numbers without * were called inactive; i = inactive; ? = inconclusive; / = no result given.
SMILES,PvdQ acylase,RAD54 inh,RAD52 anneal inh,N-glyco inh,F508del corr,dFosB activator,Rad54 DNA ctr
O=C(c1cccc(F)c1)N1C[C@H]2[C@@H](c3ccccc31)[C@@H](CO)N2C(=O)C1CCCCC1,/,2,-3,/,-1,/,/
CN(C)C(=O)c1cccc(-c2cnc3c(NC=O)cc(-c4cccc(F)c4)cn23)c1,/,-3,-15,5,1,/,/
COc1ccc(C(=O)Nc2ccc3nc(N4CCN(C)CC4)cc(C)c3c2)c(OC)c1,-9,51*,31,-4,4,-7,7%
Cc1nc2ccccc2c2oc(C(=O)NCCN3CCCCC3C)cc12 (stereo unspecified),-11,52*,-5,18,5,-19,-19%
NC(=O)C1CCN(c2nc(-c3cccnc3)cs2)CC1,-12,60*,11,2,-3,33*,14%
COc1cc2c(cc1OC)C(c1cccs1)N(C(=O)C(C)C)CC2 (stereo unspecified),-5,6,/,5,/,-6,/
CN(C)CCCNc1nc(-c2ccccc2)nc2ccccc12,-14,67*,48,6,0,-20,-22%
Cc1cccc2c1-c1sc(C(=O)NCCCN3CCCC(C)C3)cc1CO2 (stereo unspecified),-23,54*,43,4,1,6,2%
N#Cc1ccc(-c2ccc3c(c2)[C@H]2[C@H](CCN2C(=O)C2CCC2)[C@H](CO)N3)cc1,/,/,-10,/,-2,/,/
COC(=O)Nc1nnc(COc2ccccc2)s1,/,?,4,2,-2,/,3%
CCN(CC)CCNC(=O)c1cc2c(-c3ccc(Cl)cc3)nn(C)c2s1,-19,113*,61*,36*,0,-66,i
CC(=O)Nc1cccc(NC(=O)CSc2nc(C3CC3)nc3ccccc23)c1,-9,-1,11,10,-1,15,/
CC(N)c1csc(Nc2nncc3ccccc23)n1 (stereo unspecified),/,70*,40,3,2,/,-1%
Cc1sc2ccccc2c1CNC[C@H]1O[C@@H](n2ccc(N)nc2=O)[C@H](O)[C@@H]1O,/,7,-14,1,2,/,/
CN(C)CC#Cc1cccc(-c2nc(C(=O)N3CCN(C)CC3)cc3c2[C@@H](CCO)N(S(=O)C(C)(C)C)C3)c1 (stereo partly specified),/,0,-13,/,1,/,/
CCOC(=O)c1sc(NC(=O)CCCCCN2C(=O)c3cccc4cccc(c34)C2=O)nc1C,-13,-8,-17,4,/,2,/
COc1ccccc1C#Cc1ccc([C@@H]2[C@H]3CN(C(=O)C4CC4)CCCCN3[C@H]2CO)cc1,/,-5,25,/,-2,/,/
O=c1cc(CSc2n[nH]c(=O)n2C2CC2)c2ccc(O)cc2o1,/,?,-2,0,0,/,-2%
CN(CC(=O)Nc1cccc(S(=O)(=O)N2CCCC2)c1)CC(=O)Nc1ccc(Cl)c(C(F)(F)F)c1,1,-5,-5,-1,4,-10,/
Cc1ccc(C)c(NC(=O)CSc2nnc(-c3ccccc3C)o2)c1,7,5,/,0,/,13,/
COc1ccc(Cn2c(=O)[nH]c3cc(C(=O)N4CCN(c5ccccc5OC)CC4)ccc3c2=O)cc1,-5,0,/,2,/,-4,/
CCn1c(=N)c(C(=O)NC)cc2c(=O)n3cccc(C)c3nc21,-12,?,/,6,/,9,0%
CCOC(=O)c1c(NC(C)=O)sc2c(OCC(O)CN(CC)CC)c(Br)ccc12 (stereo unspecified),3,84*,46,7,3,-27,2%
Cn1c2ccc(F)cc2c2ncn(CCCN(CCO)CCO)c(=O)c21,-1,54*,/,1,/,3,-14%
O=C(CS(=O)(=O)c1ccccc1)Nc1ccc(Br)cn1,1,?,/,0,/,-1,8%
SMILES,PvdQ acylase,RAD54 inh,RAD52 anneal inh,N-glyco inh,F508del corr,dFosB activator,Rad54 DNA ctr
C[C@@H]1CN([C@H](C)CO)C(=O)c2cc(NC(=O)CCCN(C)C)ccc2O[C@H]1CN(C)C(=O)Nc1ccccc1,/,-11,-20,/,0,/,/
Cc1ccc2[nH]c(=O)c3cc(C(=O)NCCN4CCN(C)CC4)sc3c2c1,-12,57*,26,10,-2,-68,-13%
COc1ccc(S(=O)(=O)N(C)C[C@@H]2OCCCC[C@@H](C)Oc3ccc(NC(=O)c4ccccc4)cc3C(=O)N([C@H](C)CO)C[C@H]2C)cc1,/,3,-63,/,-2,/,/
CCOc1ccc(CCN2C(=S)N([C@@H](CC(C)C)CN3CCC[C@@H]3CN3C(=S)NC[C@@H]3CC(C)C)C[C@@H]2Cc2ccc(O)cc2)cc1,/,0,-9,-15,2,/,/
Cc1cc2oc3cc(NCCC4CCCN4C)ccc3c(=O)c2cc1C (stereo unspecified),-130,69*,-261,-3,6,?,-15%
O=C(C1CCOCC1)N1[C@H](CO)[C@@H](c2ccccc2)C12CN(Cc1cccnc1)C2,/,/,-5,/,2,/,/
CCN(CC)CC(=O)Nc1cc(N(C)C)nc2ccccc12,3,51*,31,2,1,-10,-3%
CCN1CCN(c2nc(N)c([N+](=O)[O-])c(Nc3cccc(C)c3)n2)CC1,-9,?,-17,14,4,9,-8%
CCN1CCN(c2nn3c(=O)c4ccccc4nc3c3ccccc23)CC1,-13,57*,/,12,/,-84,i
CC1=CC(C)C(/C=N/n2cnnc2)C(C)C1 (stereo unspecified),-3,-12,/,1,/,-1,/
CCCCN(C)CCNC(=S)Nc1ccc2nc(N3CCN(CC)CC3)cc(C)c2c1,14,81*,95*,1,-2,?,9%
C[C@@H]1CN([C@H](C)CO)C(=O)c2cc(-c3ccncc3)cnc2O[C@@H]1CN(C)C(=O)NC1CCCC1,/,1,-9,/,-2,/,/
O=C(C[C@@H]1CC[C@H](NC(=O)Nc2ccc3c(c2)OCO3)[C@@H](CO)O1)NCCCN1CCOCC1,/,7,-6,/,1,/,/
COC(=O)C1=C(C)Nc2nc3ccccc3n2C1c1ccccc1F (stereo unspecified),/,?,-15,7,4,/,-13%
O=C(N/N=C/c1ccncc1)c1cc(C2CC2)nc2ccccc12,-14,20,/,0,/,-3,/
Oc1cccc2ccc(Nc3ccccn3)nc12,-9,94*,/,-2,/,5,-9%
COc1ccccc1C1=NOC(Cn2c(NCCCO)nc3c2c(=O)n(C)c(=O)n3C)C1 (stereo unspecified),-8,?,-12,2,0,-4,5%
COCCn1c(SCC(=O)NCC(c2ccccc2)N(C)C)nc2sc3c(c2c1=O)CCC3 (stereo unspecified),-8,7,-2,-2,1,-7,/
Oc1ccc(Nc2ccnc3cc(Cl)ccc23)cc1,0,58*,-4,-5,3,?,-12%
